Test [1] is described as follows: small molecules captured by biotinylated probe aFSTL3 – biochemical, small-molecule microarray, fluorescence 635/667, stem cell growth factor project, primary screen (AID 1064).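 Also: measures binding of the biotinylated anti-FSTL3 antibody to printed compounds.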 To be noted: higher = more signal.
Test [2] can be described thus: binders from COS7 lysate, DM2A8 probe, primary screen, torsin A project, cell lysate, small-molecule microarray, fluorescence 635/667 (AID 1065). To be noted: higher = more signal, COS7 lysate expressing mutant human TOR1A.
The nature of test [3]: small molecules captured by biotinylated probe aFGF2 – biochemical, small-molecule microarray, fluorescence 635/667, stem cell growth factor project, primary screen (AID 1067).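 Also: measures binding of biotinylated aFGF2 protein to printed compounds on slides; z-score merges feature fluorescence and signal-to-noise across triplicate slides.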 To be noted: higher = more signal.
Test [4] in a line: small molecules captured by biotinylated probe aFGF10 – biochemical, small-molecule microarray, fluorescence 635/667, stem cell growth factor project, primary screen (AID 1071).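 Also: score merges 667 nm spot intensity and signal to noise from triplicate slides.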 The conditions noted are these: higher = more signal.
In test [5] the target is Neurogenic locus notch homolog protein 2 (Homo sapiens) (UniProt Q04721). Description: small molecules binding Notch2 protein – biochemical, small-molecule microarray, 635 nm fluorescence, stem cell growth factors, primary screen (AID 1073). To be noted: higher = more signal.
In test [6] the target is Pro-neuregulin-1, membrane-bound isoform (Homo sapiens) (UniProt Q02297). Description: small molecules binding neuregulin-1 protein – biochemical, small-molecule microarray, fluorescence 635/667, psychiatric disease protein project, primary screen (AID 1075).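 Also: score combines 667 nm spot fluorescence with signal to noise.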 The conditions noted are these: NRG1 binding, 635 nm fluorescence, higher = more signal.
The test system of test [7] is Neuregulin-1 EGF-like domain. Description: small molecules binding NRG1 EGF domain – biochemical, small-molecule microarray, 635 nm fluorescence, primary screen (AID 1081).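 Also: binding of the protein to compounds printed on small-molecule microarray slides.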 To be noted: higher = more signal.
Test [8] is described as follows: FRG1 expression reporter modulators in myotubes – cell-based, C2C12 myotubes, firefly/Renilla luciferase, luminescence, FRG1 inhibition for FSHD, primary screen (AID 1084). To be noted: FRG1 promoter luciferase, higher = more signal, called active from +8 up or from −8 down.
Test [9] is described as follows: small molecules captured by biotinylated probe aFST – biochemical, small-molecule microarray, fluorescence 635/667, stem cell growth factor project, primary screen (AID 1086).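 Also: score merges 667 nm fluorescence with signal-to-noise of each printed compound spot.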 The conditions noted are these: higher = more signal.
A short description of test [10]: binders of probe aHhip on microarray, primary screen, stem cell growth factor project, biochemical, small-molecule microarray, fluorescence 635/667 (AID 1087).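 Also: score merges spot fluorescence at 667nm with spot signal to noise ratio.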 The conditions noted are these: higher = more signal.

SMILES strings stand for the structures. The source made the active and inactive calls.

Chain of Pro-neuregulin-1, membrane-bound isoform (Homo sapiens) (Q02297 whole entry, looked up, the tested form may be a part, canonical isoform): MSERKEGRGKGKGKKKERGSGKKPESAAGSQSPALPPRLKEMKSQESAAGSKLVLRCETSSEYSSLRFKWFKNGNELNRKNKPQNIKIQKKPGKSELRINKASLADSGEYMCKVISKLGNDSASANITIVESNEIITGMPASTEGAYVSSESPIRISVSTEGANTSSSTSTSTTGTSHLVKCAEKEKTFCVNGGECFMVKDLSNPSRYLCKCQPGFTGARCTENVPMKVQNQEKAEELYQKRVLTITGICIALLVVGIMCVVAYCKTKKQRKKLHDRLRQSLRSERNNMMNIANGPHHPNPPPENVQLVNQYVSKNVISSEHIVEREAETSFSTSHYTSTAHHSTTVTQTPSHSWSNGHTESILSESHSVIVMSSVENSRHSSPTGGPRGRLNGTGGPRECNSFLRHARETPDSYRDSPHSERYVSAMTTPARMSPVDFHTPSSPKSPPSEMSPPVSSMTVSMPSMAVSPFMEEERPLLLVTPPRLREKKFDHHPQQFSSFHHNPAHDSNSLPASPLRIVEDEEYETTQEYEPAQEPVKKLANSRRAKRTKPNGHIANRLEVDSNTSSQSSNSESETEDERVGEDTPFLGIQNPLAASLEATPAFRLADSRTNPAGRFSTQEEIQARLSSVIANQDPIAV
Chain of Neurogenic locus notch homolog protein 2 (Homo sapiens) (Q04721 whole entry, looked up, canonical isoform): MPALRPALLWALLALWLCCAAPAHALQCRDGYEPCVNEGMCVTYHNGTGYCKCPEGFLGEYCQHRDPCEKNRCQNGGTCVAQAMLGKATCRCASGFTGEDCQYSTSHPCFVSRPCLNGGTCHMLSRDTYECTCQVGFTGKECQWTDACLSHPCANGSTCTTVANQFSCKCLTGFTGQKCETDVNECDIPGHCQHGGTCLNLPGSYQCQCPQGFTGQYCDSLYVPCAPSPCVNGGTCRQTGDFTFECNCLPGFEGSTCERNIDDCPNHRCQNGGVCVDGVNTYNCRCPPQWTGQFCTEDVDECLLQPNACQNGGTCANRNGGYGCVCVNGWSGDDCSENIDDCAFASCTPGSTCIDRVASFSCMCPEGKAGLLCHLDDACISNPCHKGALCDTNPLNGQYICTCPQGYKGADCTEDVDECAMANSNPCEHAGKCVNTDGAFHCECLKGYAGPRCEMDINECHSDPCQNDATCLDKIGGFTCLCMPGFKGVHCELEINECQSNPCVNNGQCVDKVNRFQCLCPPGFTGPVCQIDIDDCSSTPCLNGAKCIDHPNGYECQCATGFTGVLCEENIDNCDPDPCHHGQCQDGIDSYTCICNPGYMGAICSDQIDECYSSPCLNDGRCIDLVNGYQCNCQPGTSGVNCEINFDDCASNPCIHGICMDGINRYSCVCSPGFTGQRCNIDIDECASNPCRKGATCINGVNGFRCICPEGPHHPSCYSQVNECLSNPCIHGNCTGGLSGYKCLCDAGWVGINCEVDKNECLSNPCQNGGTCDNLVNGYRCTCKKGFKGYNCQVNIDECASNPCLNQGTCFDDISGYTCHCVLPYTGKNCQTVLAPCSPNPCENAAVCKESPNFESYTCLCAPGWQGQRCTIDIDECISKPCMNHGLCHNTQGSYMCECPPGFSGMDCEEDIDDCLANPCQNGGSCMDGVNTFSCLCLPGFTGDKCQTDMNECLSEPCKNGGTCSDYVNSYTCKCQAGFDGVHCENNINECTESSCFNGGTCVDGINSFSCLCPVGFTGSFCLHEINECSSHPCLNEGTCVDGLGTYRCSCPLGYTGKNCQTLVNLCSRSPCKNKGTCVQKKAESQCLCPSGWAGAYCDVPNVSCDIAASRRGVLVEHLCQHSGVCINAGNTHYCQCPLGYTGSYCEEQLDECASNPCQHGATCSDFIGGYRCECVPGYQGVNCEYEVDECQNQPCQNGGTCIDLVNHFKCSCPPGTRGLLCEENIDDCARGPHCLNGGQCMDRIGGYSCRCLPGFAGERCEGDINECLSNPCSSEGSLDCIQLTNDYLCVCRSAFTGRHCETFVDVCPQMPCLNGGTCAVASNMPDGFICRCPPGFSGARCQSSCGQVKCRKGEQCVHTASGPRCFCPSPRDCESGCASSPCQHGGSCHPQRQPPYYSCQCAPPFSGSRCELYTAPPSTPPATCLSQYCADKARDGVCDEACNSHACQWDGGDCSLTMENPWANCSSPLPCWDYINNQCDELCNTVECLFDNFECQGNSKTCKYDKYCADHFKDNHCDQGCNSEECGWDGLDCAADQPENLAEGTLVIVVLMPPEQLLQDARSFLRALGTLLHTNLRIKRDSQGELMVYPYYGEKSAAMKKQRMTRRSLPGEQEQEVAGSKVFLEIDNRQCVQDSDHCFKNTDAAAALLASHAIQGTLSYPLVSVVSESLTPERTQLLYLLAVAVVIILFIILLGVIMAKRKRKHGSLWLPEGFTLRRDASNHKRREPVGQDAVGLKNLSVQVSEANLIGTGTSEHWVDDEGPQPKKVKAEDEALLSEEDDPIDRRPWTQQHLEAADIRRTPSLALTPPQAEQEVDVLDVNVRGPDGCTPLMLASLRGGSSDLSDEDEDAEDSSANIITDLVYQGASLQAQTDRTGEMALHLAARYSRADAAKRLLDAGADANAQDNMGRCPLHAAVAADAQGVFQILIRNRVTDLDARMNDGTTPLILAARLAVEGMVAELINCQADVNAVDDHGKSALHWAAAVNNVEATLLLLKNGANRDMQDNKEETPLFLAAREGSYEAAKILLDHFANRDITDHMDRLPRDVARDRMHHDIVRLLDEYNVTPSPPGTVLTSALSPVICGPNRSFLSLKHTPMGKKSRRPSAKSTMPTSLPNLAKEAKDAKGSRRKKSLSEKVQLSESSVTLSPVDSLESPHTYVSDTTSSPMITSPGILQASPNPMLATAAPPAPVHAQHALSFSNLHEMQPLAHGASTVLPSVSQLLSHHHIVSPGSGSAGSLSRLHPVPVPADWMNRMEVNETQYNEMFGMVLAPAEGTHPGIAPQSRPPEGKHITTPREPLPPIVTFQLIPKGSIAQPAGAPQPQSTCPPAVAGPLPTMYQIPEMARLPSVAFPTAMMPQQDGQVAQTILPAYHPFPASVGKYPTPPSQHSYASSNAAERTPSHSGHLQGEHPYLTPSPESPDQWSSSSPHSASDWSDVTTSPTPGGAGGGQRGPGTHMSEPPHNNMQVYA

As for `CCN1C(=O)[C@H]2[C@H]3[C@H](O)[C@H](O)CC(=NO[C@@H]4O[C@H](COC(C)=O)[C@@H](OC(C)=O)[C@H](OC(C)=O)[C@H]4OC(C)=O)[C@@H]3CC[C@H]2C1=O`, the composite z-score in [1] is -0.665; in test [2], 0.588; in test [3], -0.0319; in test [4], 0.794; in test [5] it was 0.948; in [6], 0.357. The composite z-score was 1 in test [7], 0.054 in test [9] and -0.0994 in test [10]. The z-score in [8] is 0.186 (inactive).
Regarding `CC(CCC(=O)OC[C@H]1O[C@H](C#Cc2ccccc2)C=C[C@@H]1Oc1ccc(C)cc1)=NOC(C)CN1CCCc2nc(C)c(C)cc21` (stereo not given in full), the composite z-score was -0.293 in test [1]; 0.0877 in test [2]; -0.0783 in [3]; 0.413 in [4]; 0.869 in test [5]; 0.617 in test [6]. Moreover, the composite z-score in test [7] is 0.684; in [9], 0.69; in [10], -0.0319. Besides, in [8], the z-score was 0.517 (inactive).
For the compound `CON=C[C@@H](OC)[C@H](C)C=CCC(=O)OC`, the composite z-score was -0.447 in test [1]; 0.0818 in test [2]; -0.191 in test [3]; 0.172 in [4]; -0.0904 in test [5]; -0.513 in [6]. The composite z-score in test [7] is -0.499; in test [9], 0.272; in test [10], 0.0401. The z-score in [8] was -0.0681 (inactive).
As to `O=C1C=C[C@@H](O)[C@@H]2[C@@H]3C(=O)N(Cc4ccccc4)C(=O)[C@@H]3CC[C@@H]12`, the composite z-score in test [1] was -0.496; in test [2] it was -0.0062; in test [3], -0.171; in test [4], 0.373; in [5], 0.632; in test [6] it was 0.159. Also, the composite z-score in test [7] amounted to 0.543; in [9], 0.0563; in [10], 0.226. The z-score in test [8] is -0.895 (inactive).
Turning to `C=CCOCC1CN2[C@@H](CC[C@@H](C)[C@@H]2c2ccc(Br)cc2)C(=O)O1` (stereo not given in full), the composite z-score in test [1] is -0.155; in test [2] it was 0.0527; in test [3] it was -0.16; in [4], -0.204; in test [5], -0.619; in test [6], -0.391. Also, the composite z-score in test [7] is -0.479; in test [9], -0.546; in test [10], -0.0994. Moreover, in test [8], the z-score is -0.0613 (inactive).
In the case of `Cc1ccc(C(C)C)n1C(=O)OC(C)(C)C`, the composite z-score is -0.504 in test [1]; 0.166 in [2]; -0.0621 in [3]; 0.357 in test [4]; 0.404 in test [5]; -0.199 in test [6]. For the same compound, the composite z-score in test [7] is 0.477; in test [9], -0.3; in [10], 0.0749. Besides, the z-score in test [8] is -1.08 (inactive).
`CC(CCN1CCCCc2nc(C)c(C)cc21)=NO[C@@H](C)c1cc(-c2c(C)cc(C)cc2C)no1`: the composite z-score is -0.0105 in test [1]; -0.454 in test [2]; -0.232 in [3]; -0.33 in test [4]; -1.93 in test [5]; 0.0782 in [6]. Besides, the composite z-score in [7] is -0.246; in test [9], -0.689; in test [10], -0.134. The z-score in [8] is -1.49 (inactive).
With `COC(=O)CC=C[C@@H](C)[C@@H](C=NOC[C@@H](C)[C@H](OCc1ccccc1)C(C)C)OC`, the composite z-score is -0.598 in [1]; -0.163 in test [2]; -0.0985 in test [3]; 0.229 in test [4]; 0.0445 in [5]; -0.296 in [6]. In addition, the composite z-score in [7] is 0.413; in test [9], -0.0348; in test [10], -0.395. For the same compound, in test [8], the z-score was 0.947 (inactive).
Take `C=CC[C@@H]1C=C[C@H](Oc2ccc(C)cc2)[C@@H](COC(=O)NCc2cccc3ccccc23)O1`: the composite z-score in test [1] was -0.406; in test [2], 0.012; in [3] it was -0.144; in test [4], 0.655; in test [5], -0.141; in test [6], 0.528. Also, the composite z-score is 0.724 in test [7], -0.174 in test [9] and -0.251 in test [10]. In test [8], the z-score was -0.446 (inactive).
For `CC(C)[C@@H](OCc1ccccc1)[C@H](C)C=NO[C@H](C)c1cn([C@@H]2COC[C@H]2O)nn1`, the composite z-score is -0.478 in [1]; 0.402 in test [2]; -0.0262 in [3]; 0.281 in [4]; 0.794 in [5]; -0.0746 in test [6]. Further, the figures for the composite z-score in [7], in test [9] and in [10] were 1.07, -0.0844 and 0.165, respectively. Moreover, the z-score in test [8] is 0.476 (inactive).
For the compound `COc1ccc(OC[C@@H](CO)OC)cc1`, the composite z-score was -0.306 in test [1]; 0.415 in test [2]; -0.0512 in test [3]; 0.3 in [4]; 0.0354 in test [5]; -0.156 in [6]. The composite z-score was -0.0824 in [7], 0.0746 in [9] and -0.0994 in [10]. Further, the z-score in [8] was 0.759 (inactive).
As to `CC(C)CON=C1C[C@@H](O)[C@@H](O)[C@@H]2[C@@H]3C(=O)N(C(C)(C)C)C(=O)[C@@H]3CC[C@@H]12`, the composite z-score in test [1] is -0.7; in [2], 2.77; in [3], -0.243; in test [4], -0.541; in test [5] it was -0.483; in test [6] it was -0.517. The values for the composite z-score in test [7], in test [9] and in test [10] were 0.694, -0.0117 and -0.303, respectively. For the same compound, the z-score in test [8] is 0.0071 (inactive).
With `O=C1[C@H]2[C@H]3[C@H](O)[C@H](O)CC(=NOC[C@@H](O)COCc4ccco4)[C@@H]3CC[C@H]2C(=O)N1c1cccc(Oc2ccccc2)c1`, the composite z-score in [1] is -0.424; in test [2], -0.78; in test [3], -0.172; in [4] it was -0.177; in [5], -1.08; in [6], -0.628. The composite z-score in [7] was -0.554; in test [9], -0.465; in test [10] it was -0.179. For the same compound, in test [8], the z-score was -0.0105 (inactive).
For the compound `CO[C@@H](C1CCCCC1)[C@@H](C)[C@H](OCc1cccc(Br)c1)[C@@H](C)CO`, the composite z-score in test [1] is -0.284; in [2] it was -0.0003; in [3], -0.0909; in test [4] it was 0.179; in test [5], -0.0552; in test [6], -0.194. For the same compound, the composite z-score in test [7] is -0.511; in test [9], 0.306; in [10] it was -0.0173. Further, the z-score in [8] is 2.57 (inactive).
For the compound `C#CCCCON=C1C[C@@H](O)[C@@H](O)[C@@H]2[C@@H]3C(=O)N([C@@H](C)c4ccccc4)C(=O)[C@@H]3CC[C@@H]12`, the composite z-score in test [1] was -0.0065; in test [2], -0.318; in [3], -0.17; in [4] it was -0.46; in test [5], -0.351; in [6], -0.191. Moreover, the values for the composite z-score in test [7], in test [9] and in [10] were -0.934, -0.069 and -0.267, respectively. The z-score in test [8] was 0.0665 (inactive).
`CC(C)(C)N1C(=O)[C@H]2[C@H]3[C@H](O)[C@H](O)CC(=NOC[C@@H](O)COCc4ccco4)[C@H]3CC[C@H]2C1=O`: the composite z-score is 0.784 in [1]; 0.733 in test [2]; -0.0423 in test [3]; 0.227 in [4]; 0.0009 in [5]; 0.107 in test [6]. Besides, the composite z-score is 0.173 in test [7], 0.616 in [9] and -0.0003 in test [10]. Also, the z-score in test [8] is -0.241 (inactive).
As to `COC(=O)CC=C[C@@H](C)[C@@H](C=NOC(C)CN1CCCc2nc(C)c(C)cc21)NS(=O)(=O)c1ccc(C)cc1` (stereo not given in full), the composite z-score was -0.0882 in [1]; 0.296 in test [2]; -0.0202 in [3]; 0.469 in test [4]; 0.699 in test [5]; 0.257 in test [6]. Moreover, the composite z-score in [7] stood at 0.665; in [9], 0.316; in test [10], 0.809. The z-score in [8] was 0.562 (inactive).
For `CCOC(=O)NN=C1C[C@@H](O)[C@@H](O)[C@@H]2[C@@H]3C(=O)N(CC)C(=O)[C@@H]3CC[C@H]12`, the composite z-score was -0.431 in [1]; 0.36 in test [2]; -0.1 in test [3]; 0.389 in [4]; 0.384 in [5]; -0.313 in test [6]. Further, the composite z-score is 0.539 in test [7], 0.007 in [9] and -0.153 in test [10]. Further, the z-score in test [8] is -0.323 (inactive).

Values taken from PubChem BioAssay.
